FID counter: compounds displacing fluorescent DNA intercalator, primary screen, artefact control for HCV NS3 helicase inhibitor project, biochemical, FID fluorescence | DNA fluorescent intercalator displacement | inhibition, % at 7.9 µM | 290,000 tested, 0.17% active; in the data active = inhibition above about 37%;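 note: 0% = vehicle and 100% = reference compound; higher means more ethidium bromide displaced from hairpin DNA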
TMEM16A act: TMEM16A chloride channel activators or potentiators, primary screen, cell-based, HTS | HEK293 TMEM16A/YFP-H148Q/I152L, iodide quench fluorescence; active compounds read low | Anoctamin-1 (Mus musculus), Q8BHY3 | B-score at 10 µM | 340,000 tested, 0.3% active;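 active = fluorescence-ratio B-score plate-corrected deviation score at least 3 library SD below zero, with starting fluorescence score within 5 deviations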;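 note: channel opened by trigger with iodide after compound preincubation; score built on the fluorescence ratio of max minus min over baseline; more negative score means more quench and so TMEM16A activation or potentiation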
PREPL inh: PREPL enzyme inhibitors, primary screen, biochemical, fluorescence polarization; Prolyl endopeptidase-like (Homo sapiens), Q4J6C6; recombinant PREPL, fluorescence polarization activity-based probe; inhibition, % at 5.96 µM; 320,000 tested, 0.68% active; in the data active = inhibition above about 43%;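 note: 0% = enzyme with DMSO and 100% = wells lacking enzyme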
PP1 inh: PP1-alpha phosphatase inhibitors, primary screen, counter-screen for PP5 inhibitor project, biochemical, fluorescence, OMFP substrate, single point. purified PP1alpha. AID 2235, 2010. 320,000 tested, 0.9% active. inhibition, % at 6.7 µM;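 active = inhibition above the mean inhibition of all tested compounds plus 3 SD, computed separately for each screening campaign, cut at about 15% in these data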
TMEM16A inh: TMEM16A chloride channel inhibitors, primary screen, cell-based, HTS; Anoctamin-1 (Mus musculus), Q8BHY3; HEK293 TMEM16A/YFP iodide influx fluorescence, ionomycin; normalized B-score (activity score, 25-100; higher = stronger inhibition) at 10 µM; 310,000 tested, 1.2% active; AID 588511, 2011;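 active = ratio plate-corrected score three or more library SD toward inhibition, starting fluorescence score within five deviations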;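 note: score derived from kinetic fluorescence span divided by baseline fluorescence per well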
PP5 primary: PP5 phosphatase inhibitors, primary screen, biochemical, fluorescence | Serine/threonine-protein phosphatase 5 (Homo sapiens), P53041 | purified PP5c, OMFP substrate fluorescence | inhibition, % at 6.7 µM | 320,000 tested, 0.18% active;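 active = inhibition above the campaign's mean inhibition across all tested compounds plus 3 SD, cut at about 9.5% in these data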;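 note: 0% = DMSO only and 100% = 100 µM cantharidin control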
Target sequence (P53041 whole entry, looked up): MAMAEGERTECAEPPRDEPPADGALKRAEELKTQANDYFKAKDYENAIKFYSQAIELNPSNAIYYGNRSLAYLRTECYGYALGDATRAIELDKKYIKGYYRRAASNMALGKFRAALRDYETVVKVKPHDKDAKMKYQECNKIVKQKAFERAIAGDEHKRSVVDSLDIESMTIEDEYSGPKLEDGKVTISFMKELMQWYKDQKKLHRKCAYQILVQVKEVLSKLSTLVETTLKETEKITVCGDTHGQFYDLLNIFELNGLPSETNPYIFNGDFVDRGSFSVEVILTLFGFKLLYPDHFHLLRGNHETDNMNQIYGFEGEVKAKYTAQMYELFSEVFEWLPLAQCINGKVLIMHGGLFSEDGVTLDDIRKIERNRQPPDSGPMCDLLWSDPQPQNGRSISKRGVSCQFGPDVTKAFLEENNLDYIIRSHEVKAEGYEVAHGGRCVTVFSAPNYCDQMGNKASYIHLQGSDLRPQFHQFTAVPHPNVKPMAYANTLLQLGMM
PP5 inh confirm: PP5 phosphatase inhibitors, confirmation, biochemical, fluorescence, human. shares compounds with PP5 primary. Purified PP5, fluorogenic phosphatase substrate. inhibition, % at 6.7 µM. 460 tested, 22% active; in the data active = inhibition above about 9.5%
PP1 counter 3x: PP1 phosphatase inhibitors, counter-screen for PP5 inhibitor project, biochemical, fluorescence, triplicate | shares compounds with PP5 primary | PP1 enzyme, fluorescent phosphatase substrate | inhibition, % at 6.7 µM | 460 tested, 4% active; in the data active = inhibition above about 16%
Starred values were filed as active, the others as inactive; i = inactive; / = no result shown. This is a sample that favours compounds with a hit; in the whole collection about 2.7% have one here.

SMILES | FID counter | TMEM16A act | PREPL inh | PP1 inh | TMEM16A inh | PP5 primary | PP5 inh confirm | PP1 counter 3x
CSCCC(NC(=O)COc1ccccc1)C(=O)OCCOc1ccc(C)cc1 (stereo unspecified) | / | i | 14 | 1 | / | 2 | / | /
O=C(Nc1nccs1)c1cc2sccc2n1Cc1ccc(F)cc1 | -6 | / | 4 | -1 | i | 10* | -6 | -1
CN(C)S(=O)(=O)c1ccc(NC(=O)c2cc3ccccc3o2)cc1 | -18 | i | 15 | 4 | i | 10* | -4 | -2
COc1ccc(C2=NCN(c3ccc(C)cc3)C(=S)N2)cc1 | -6 | i | 10 | -2 | i | 11* | -2 | -2
Oc1sc(C=Nc2ccccc2)c2ccccc12 | 0 | i | 39 | 2 | i | 4 | / | /
CC1(OC(=O)C2CCCC2)C(=O)C=C2C=C(c3ccsc3)N(CCCCO)C=C2C1=O (stereo unspecified) | / | i | 17 | 0 | i | 10* | 44* | 18*
CCCCc1cc(=O)oc2cc(C)cc(OC(C)C(=O)NCc3ccncc3)c12 (stereo unspecified) | -37 | i | 1 | 1 | i | 3 | / | /
O=C(CSc1ccccc1)Nc1ccc(N2CCOCC2)cc1 | -6 | i | 42 | -1 | i | 0 | / | /
O=C(Nc1ccc(Cl)cc1)C1CCCN(c2cnccn2)C1 (stereo unspecified) | -15 | i | -5 | -5 | i | 1 | / | /
COc1ccccc1C(=O)NCCC(=O)N1CC(C)OC(C)C1 (stereo unspecified) | / | i | / | / | / | / | / | /
Cc1ccc([N+](=O)[O-])cc1-c1ccc(/C=N/NC(=O)CN2CCOCC2)o1 | -6 | i | 17 | -1 | i | 12* | -4 | -7
COc1ccc(C(CNC(=O)c2cccc(NC(=O)c3cccs3)c2)N2CCCC2)cc1 (stereo unspecified) | / | i | -46 | -3 | / | 3 | / | /
O=C1/C(=C/c2ccc(O)c([N+](=O)[O-])c2)SC(=S)N1Cc1ccccc1 | 0 | i | -6 | 2 | i | 2 | / | /
COc1ccccc1N(CC(=O)NCCSCc1ccccc1)S(C)(=O)=O | -21 | i | -14 | 0 | i | 1 | / | /
CCc1ccc(S(=O)(=O)/N=C2\C=C(Nc3cccc(C(=O)O)c3)C(=O)c3ccccc32)cc1 | 11 | i | 38 | 13 | 25* | 11* | 42* | 12
CCOC(=O)c1c(-c2cccc3ccccc23)csc1NC(=O)C1C2CCC(O2)C1C(=O)O (stereo unspecified) | -48 | i | 0 | 6 | i | 11* | 0 | 2
CCCN(CCC)C(=O)Cn1c(=O)n(CCCCCC(=O)Nc2ccccc2)c(=O)c2sccc21 | -4 | i | 8 | -2 | i | 0 | / | /
COC(=O)CCC(=O)OC1(C)C(=O)C=C2C=C(C3CC3)N(CC3CC3)C=C2C1=O (stereo unspecified) | / | i | 19 | 0 | i | 12* | 37* | 14
CCN(CC(=O)Nc1c(F)cccc1F)C(=O)C1=COCCO1 | / | i | 7 | -2 | i | 0 | / | /
CC(Sc1nnc(CN2CCCC2)n1Cc1ccccc1)C(=O)Nc1ccc(F)cc1Cl (stereo unspecified) | / | i | / | / | / | / | / | /
Oc1ccc(/C=N/Nc2cc(N3CCCC3)nc(N3CCCC3)n2)cc1 | 2 | i | 22 | 3 | i | 16* | 37* | 14
CCNc1nc2cccnc2s1 | 1 | i | 8 | -3 | i | 3 | / | /
Cc1ccccc1NC(=O)Nc1ccccc1C(=O)NCc1ccccc1 | -7 | i | -18 | 0 | i | 17* | -3 | -2
O=C(Nc1ccc(C(O)(C(F)(F)F)C(F)(F)F)cc1)c1ccc(Cl)c([N+](=O)[O-])c1 | 18 | i | 0 | 5 | 100* | 11* | 6 | 6
N/C(=N\OC(=O)c1ccccc1)C(Cc1ccccc1)C(=O)NOC(=O)c1ccccc1 (stereo unspecified) | / | i | / | / | / | / | / | /
SMILES | FID counter | TMEM16A act | PREPL inh | PP1 inh | TMEM16A inh | PP5 primary | PP5 inh confirm | PP1 counter 3x
O=c1[nH]c(Nc2ccccc2)cc2ccccc12 | 0 | i | 15 | -1 | i | 11* | 34* | 0
CCOCC(=O)Nc1ccc2c(c1)N(S(=O)(=O)c1cccs1)CCC2 | / | i | -3 | -5 | i | -2 | / | /
O=C(N/N=C/c1ccccc1OC(F)F)NC1CCCCC1 | -29 | i | 8 | 5 | i | 11* | -2 | -2
O=C(O)C1C2C=CC(O2)C1C(=O)Nc1cccc(C(F)(F)F)c1 (stereo unspecified) | -1 | i | 5 | 9 | i | 33* | -3 | 6
Cc1cc(C)cc(NC(=O)C2C3C=CC(O3)C2C(=O)O)c1 (stereo unspecified) | 7 | i | 3 | 1 | i | 20* | 0 | 19*
CC(C)Sc1nsc2nc(=O)c(/C=C3\C=Nc4ccccc43)c(N)n12 | -10 | i | 17 | -4 | i | 14* | 0 | 1
Cc1cc(OCC(=O)c2ccc(Br)cc2)ccc1N1C(=O)CCC1=O | -11 | i | 8 | -2 | i | 13* | -6 | -3
COc1ccc(/C=N/Nc2cc(N3CCCC3)nc(N3CCCC3)n2)cc1 | -1 | -19* | 30 | 6 | i | 16* | 34* | 18*
COc1cccc(N(C(=O)c2sc(C)nc2C)C(C(=O)NCC2CCCO2)c2ccccc2)c1 (stereo unspecified) | -45 | i | -4 | 3 | i | -1 | / | /
CCCn1nnnc1NCc1ccc(N(CC)CC)cc1 | -2 | i | 2 | 3 | i | 1 | / | /
O=c1[nH]c(Nc2ccccc2)cc2cc(Br)ccc12 | / | i | 25 | -1 | i | 14* | 34* | 8
CCCc1[nH]c2ccc(C#N)cc2c1CCC | -9 | i | 7 | 2 | i | 13* | 7 | 6
Cn1nnnc1NCc1c(F)cccc1Cl | -6 | i | 1 | -2 | i | 2 | / | /
Fc1ccccc1OCCCCN1CCCCC1 | 7 | i | -4 | 0 | i | 13* | -3 | -5
CC12CCC(=O)N1C(C(=O)N1CCN(c3ccccc3)CC1)CS2 (stereo unspecified) | / | i | 22 | -3 | i | 1 | / | /
